# The campaign covered roughly 69,000 compounds. About 1,000 (1.4%) showed an effect of 50% or more. Many of the other results were omitted from the sample, so strong results are more common in it than they were.
# Tested on: Leishmania donovani
# Test: Leishmania intramacrophage assay
# Format: functional, organism-based
# Design: scale not given: in the data most compounds retested in dose-response had high values
Structure (SMILES),"Percent Effect (30.3 µM, […]) [%]","Percent Effect (30 µM, 30.03 µM) [%]"
CN(C(=O)CCc1nc(C2CC2)no1)c1cc(C#N)c2ccccc2n1,-8.685,–
Cc1ccc(C(=O)N2CCC3(CCN(Cc4ccccn4)C3=O)C2)cn1 (centres undefined),50.83,–
Cc1ccccc1C(CNc1ncnc2c1CCNC2)N(C)C (centres undefined),-14.27,–
NCC(CO)Cc1ccc(C(F)(F)F)cc1 (centres undefined),17.17,–
CCO[C@H]1CO[C@@]2(CCN(Cc3ccc4c(c3)OCO4)C2)C1.O=C(O)C(F)(F)F,9.141,–
Cc1cccc(-n2cnnc2CCCN2CCOCC2)c1,22.56,–
CN(C)c1ccc(C(=O)N2CCC(c3cc4ncccc4[nH]3)CC2)cc1,-1.505,–
CCCS(=O)(=O)CC(=O)N1CCN(CC2CC2)c2ccccc21,3.775,–
COCCCNC(=O)COc1ccccc1C(F)(F)F,6.767,–
Cc1nnc([C@@]23CCO[C@@H]2CCN(S(C)(=O)=O)C3)o1,-7.004,–
O=C(c1ccc2c(c1)OCO2)N1CCC[C@]2(C[C@H](OCC3CC3)CO2)C1,–,23.48
Cn1cccc1C(=O)N1CCC(c2nccn2Cc2ccncc2)CC1,6.64,–
O=C(c1cocn1)N1CCC2(CC1)CC(OCC1CC1)CO2 (centres undefined),52.58,–
CCC(C)NC(=O)NCc1cc2n(n1)CCCN(C1CCCCC1)C2 (centres undefined),50.3,–
O=C(O)C(F)(F)F.O=C(c1ncccn1)N1CCC[C@]2(C[C@@H](Oc3ncccc3F)CO2)C1,-9.266,–
CCc1nccn1CCNC1CCN(c2nc3ccc(Cl)cc3s2)CC1,98.8,–
CC(=O)N1C[C@H]2C3(CCN(S(C)(=O)=O)CC3)CC[C@@]2(C(=O)N(C)C)C1,-12.02,–
Cc1csc2c(N3CCC(NCCc4ccnn4C)CC3)ncnc12,17.37,–
CCOCCC(=O)NC(Cc1ccc(C)cc1)c1ccccn1 (centres undefined),16.59,–
O=C(O)C(F)(F)F.O=C(O)C(F)(F)F.O=C1NC2(CCN(Cc3cccs3)CC2)CC1c1ccncc1 (centres undefined),15.69,–
Cc1noc(C)c1CNCc1nn(-c2ccccc2)c2c1CCC2,-2.831,–
COc1ccc(CN2C[C@@H](CN(C)CCO)[C@@H](CO)C2)cc1Cl,33.72,–
COc1ccc(OC)c(Nc2nc3c(C)nn(C)c3c(=O)n2C)c1,46.31,–
CC(C)COc1cccc(-c2nc3c([nH]2)CCNC3)c1,95.75,–

Structure (SMILES),"Percent Effect (30.3 µM, […]) [%]","Percent Effect (30 µM, 30.03 µM) [%]"
COc1ccc([C@@H]2C[C@H](NC(C)=O)C[C@H](CCc3ccccc3)O2)cn1,22.12,–
COCc1noc(CCNc2ncnc3c2CCNCC3)n1,2.148,–
CCCc1noc(C2CC(=O)N(CCN(C)C)C2)n1 (centres undefined),24.39,–
O=C(CCc1ccsc1)NC1CCN(c2cccc(F)c2)CC1,-29.46,–
Cc1ncn(CCNC(=O)Nc2ccc(F)c(Cl)c2)c(=O)c1C,0.8424,–
CCCOc1ccc(Cl)cc1CNc1ncnc2oc(C)nc12,22.92,–
Cc1ccc(C(=O)N2Cc3c(CN(C)C)nn(C)c3C2)cc1C.O=C(O)C(F)(F)F,35.58,–
Cc1nnc(N2CCO[C@H]3[C@@H](OCc4ccccn4)CC[C@@H]32)s1.O=C(O)C(F)(F)F.O=C(O)C(F)(F)F,-5.183,–
CCN(CC)C(=O)c1ccn(COc2cc(C)cc(C)c2)n1,–,51.39
CCC(OC)C(=O)NCc1cc2n(n1)CCCN(C1CCCCC1)C2 (centres undefined),1.469,–
N#Cc1cnc2c(F)cc(F)cc2c1NC1CCN(CC(N)=O)CC1,54.87,–
COc1ccc(C(C)NCc2ccnn2C)cc1Cn1cccn1 (centres undefined),30.62,–
NC(=O)CSCC(=O)NCC1CCCC1,12,–
Cc1cc(N2CCC(NCCOc3ccccc3)CC2)nc(C)n1,53.39,–
O=C(O)C(F)(F)F.O=C([C@H]1COC[C@H]2CN(CC3CCCC3)C[C@H]21)N1CCOCC1,14.74,–
Cc1nc(C(=O)N(C)CC2CCCO2)nn1-c1ccccc1C(C)C (centres undefined),0.9975,–
Cc1nnc([C@@]23CCO[C@@H]2CCN(S(=O)(=O)c2ccccc2)C3)o1,56.06,–
O=C(Nc1cccc(N2CCN(CC3CC3)CC2)c1)N1CCCC1,55.96,–
COCC(=O)N1CC(c2ccnc(Nc3cc(C(F)(F)F)ccn3)n2)C1,23.24,–
Cc1nn(CCC#N)c(C)c1[C@@H]1C=C[C@@H](NCc2cccc(Cl)c2)C1,-10.48,–
COc1ccc2c(ccn2CC(=O)NC[C@@H]2CCCN3CCCC[C@H]23)c1,29.51,–
CCn1nccc1CN(C)C(=O)Cn1nc(C)cc1C,19.68,–
Cc1nc(S(=O)(=O)N2CCC3(CCCCC3)C2)cn1C,-11.17,–
CN1CCOC(CNCC(=O)NCCC2=CCCCC2)C1 (centres undefined),0.5751,–

Structure (SMILES),"Percent Effect (30.3 µM, […]) [%]","Percent Effect (30 µM, 30.03 µM) [%]"
CCc1nncn1CCNC(=O)Nc1ccc(OC)c(C)c1,5.132,–
COCCC1(CNC(=O)NCC2CN(C)CCN2C)CCC1 (centres undefined),8.791,–
Cn1cc(C2CC(=O)NC23CCN(C(=O)c2cccnc2)CC3)cn1.O=C(O)C(F)(F)F (centres undefined),56.16,–
CCN1CCCC(O)(CNCc2ccncc2)C1 (centres undefined),-12.57,–
CN1CCCC1(CCCc1cccnc1)C(=O)NCc1nccn1C (centres undefined),27.11,–
COc1cccc(-c2cccc(N3CCC(N[C@@H]4CCOC4)CC3)c2)c1,96,–
Cc1cnc(C)c(N2CCCC(CO)(Cc3ccccc3C)C2)n1 (centres undefined),58.45,–
COc1ccc(C[C@H]2CN(C(=O)c3cc(C)no3)CC[C@H]2OC)cc1,7.467,–
Cc1c(-c2c(-c3ccccc3)ncn2[C@H](CO)C(=O)O)cnn1C,25.35,–
Cc1csc(CN2CCC[C@]3(C[C@@H](OCC4CC4)CO3)C2)n1.O=C(O)C(F)(F)F,2.266,–
COC1COC2(CCN(C(=O)c3cocn3)CC2)C1 (centres undefined),-1.503,–
O=C(O)C(F)(F)F.O=C([C@H]1COC[C@H]2CN(c3ncc(F)cn3)C[C@H]21)N1CCOCC1,11.96,–
COC(=O)CCCC(=O)N(C)CC1Cc2ccccc2CN1C (centres undefined),11.82,–
Cc1ccccc1CC(=O)N(C)C1CCCC1,–,-4.753
O=C(O)C1CN(c2cncc(Cc3ccccc3F)n2)C1,17.92,–
CC(=O)Nc1ccc(C(=O)N(C)Cc2ccc(F)cc2F)s1,41.29,–
O=C([C@@H]1CCCO1)N1CCOCC2(CCN(Cc3cccnc3)C2)C1 (some centres undefined),28.44,–
Cc1ccc(-c2cc(CNc3ncnc4c3CCNCC4)no2)cc1,97.6,–
CCCC(C(=O)NC1CCN(S(C)(=O)=O)CC1)n1cccc1 (centres undefined),18.03,–
CN(CCCNC(=O)C1CCCN(C(N)=O)C1)S(C)(=O)=O (centres undefined),4.871,–
CC1CCc2n[nH]c(C(=O)NCCCc3ccccn3)c2C1 (centres undefined),-2.29,–
O=C(NCC(=O)N1CCCCC1)c1ccoc1,–,-16.27
O=C(Cc1nc(-c2ccncc2)n[nH]1)N1CCOCC1,-34.22,–
CC(C)SCC(=O)NCc1cc2n(n1)CCCN(C1CCCCC1)C2,64.6,–

Structure (SMILES),"Percent Effect (30.3 µM, […]) [%]","Percent Effect (30 µM, 30.03 µM) [%]"
Cc1nc(C2CCCNC2)cc(N(C)CCc2cn[nH]c2)n1 (centres undefined),29.46,–
Cc1ccc2c(ccn2CCC(=O)NC[C@@H]2CCCN3CCCC[C@H]23)c1,–,28.72
COc1ccc2c(c1)OCC(CNc1cc(N)nc(SC)n1)C2 (centres undefined),52.24,–
Cc1nc(COC(=O)c2cccnc2C)no1,42.97,–
CC(=O)c1ccc(N2CCCC(CO)(Cc3ccccc3C)C2)nc1 (centres undefined),44.66,–
CS(=O)(=O)N1C[C@H]2N(c3ncccn3)CCC[C@@]2(C(=O)NCC2CC2)C1,51.67,–
CNC(=O)C1CN(Cc2ccc(C#N)cc2F)c2ccccc2O1 (centres undefined),34.5,–
CCC(Nc1nc(C)nc2onc(C)c12)c1cccs1 (centres undefined),50.11,–
COCCNC(=O)c1c(-n2cnnn2)sc2c1CCCC2,53.45,–
CCN1CCOCC12CCN(c1cnccn1)CC2.O=C(O)C(F)(F)F,19.49,–
O=C1C(NCc2nnc3n2CCCC3)CCN1CC(F)(F)F (centres undefined),–,-13.74
Cc1nn(C)cc1-c1cc(C(F)(F)F)nc(NC2CCN(C)CC2)n1,7.809,–
O=C(Cc1cccs1)NC1CCN(c2cccc(F)c2)CC1,–,26.53
O=S(=O)(c1ccccc1)N1CCC2(CCCN2Cc2cccc(F)c2)C1 (centres undefined),61.17,–
COc1ccccc1N1CC(NC(=O)Cn2cc(C(C)C)nn2)CC1=O (centres undefined),-4.218,–
COc1cccc(Nc2nc(-c3ccncc3)nc3c2CNCC3)c1.Cl,63.42,–
Cc1cc(CC(C)Nc2ncnc3cccc(F)c23)[nH]n1 (centres undefined),6.483,–
CCCc1noc(C2CC(=O)N(C(C)(C)C)C2)n1 (centres undefined),13.52,–
O=c1[nH]ncc(NCCOc2ccc3c(c2)CCC3)c1Cl,53.95,–
CCn1c(N)nc2cc(C(=O)NCCc3ccccc3C)cnc21,–,29.75
CN(C)c1ncc(-c2cc(C(=O)N3CCCC3)n(CC3CC3)c2)cn1,-11.64,–
COc1ccccc1Cc1cncc(N2CC(C(=O)O)C2)n1.Cl,35.18,–
